Measured values published in the supplement of paper PMC10849652.
Targets with a hit are over-represented here; the source holds about 8,800 in all. About 0.5% of all pairs of compound and target were hits.

Legend:
Assay in all cases: log2 fold change, soluble protein after heating vs DMSO (PISA); higher = thermal stabilisation; K562 lysate, 10 uM; active = over 0.2 and 3.5 SD of the protein, either way, in both replicates (recomputed)
[1] = compound: C1=CC=C(C=C1)[C@H](COC2=CC3=C(C=C2)NC(=O)N3)NC(=O)C4=CC=CN(C4=O)CC5=CC(=C(C=C5)F)F
How it was run: (§1)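 To prepare the extract, K562 pellets were dounce-homogenised in PBS pH 7.4 with 1 mM MgCl2, giving crude material at 1 mg/mL protein. This was treated with 10 μM compound for 30 min, then heated in aliquots for 3 min over 48°C-58°C before pooling and addition of NP-40 to 0.5% at 4°C. Centrifugation at 21,000xg for 90 min left soluble protein in the supernatant, which TMTpro 16plex LC-MS/MS quantified with equalised channel sums. Results are log-two fold changes in thermal stability compared with solvent controls, from duplicates.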

[2] = compound: CC1=C(SC2=C1C(=N[C@H](C3=NN=C(N32)C)CC(=O)N)C4=CC=C(C=C4)Cl)C
How it was run: as §1

[3] = compound: CC1=C2C(=CC=C1)N=C(N(C2=O)C3=CC=CC=C3C)CN4C=NC5=C(N=CN=C54)N
How it was run: as §1

[4] = compound: Cc1sc2c(c1C)C(c1ccc(Cl)cc1)=N[C@@H](CC(=O)OC(C)(C)C)c1nnc(C)n1-2
How it was run: as §1

[5] = compound: c1ccc([C@@H]2C[C@H]2NC2CCNCC2)cc1
How it was run: as §1

Measured: log2 fold change

COQ9 (UniProt O75208)
UniProt O75208, sequence (O75208 whole entry, looked up): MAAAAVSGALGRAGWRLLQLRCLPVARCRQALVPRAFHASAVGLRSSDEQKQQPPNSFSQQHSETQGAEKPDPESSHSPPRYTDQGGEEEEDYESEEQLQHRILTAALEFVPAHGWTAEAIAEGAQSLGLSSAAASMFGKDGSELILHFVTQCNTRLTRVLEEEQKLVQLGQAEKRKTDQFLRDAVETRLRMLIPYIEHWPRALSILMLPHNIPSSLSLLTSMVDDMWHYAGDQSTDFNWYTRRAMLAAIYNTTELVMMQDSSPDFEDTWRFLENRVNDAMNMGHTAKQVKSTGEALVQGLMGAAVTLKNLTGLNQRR
inactive: [1] -0.102 | [2] -0.069 | [3] 0.026 | [4] 0.015 | [5] 0.08

DLD (UniProt P09622)
inactive: [1] 0.005 | [2] -0.017 | [3] 0.008 | [4] -0.022 | [5] -0.076

CIP2A (UniProt Q8TCG1)
inactive: [1] -0.03 | [2] -0.002 | [3] -0.008 | [4] -0.021 | [5] 0.018

DENND1B (UniProt Q6P3S1)
inactive: [1] 0.154 | [2] -0.205 | [3] -0.062 | [4] -0.182 | [5] 0.014

DLGAP5 (UniProt Q15398)
inactive: [1] 0.029 | [2] -0.006 | [3] 0.009 | [4] -0.036 | [5] -0.015

DPM1 (UniProt O60762)
inactive: [1] -0.01 | [2] 0.048 | [3] 0.022 | [4] 0.073 | [5] 0.093

DENND4A isoform 2 (UniProt Q7Z401)
inactive: [1] -0.02 | [2] 0.028 | [3] -0.007 | [4] 0.039 | [5] -0.064

DHFR (UniProt P00374)
inactive: [1] -0.024 | [2] 0.024 | [3] 0.016 | [4] 0.031 | [5] 0.021

CLPTM1L (UniProt Q96KA5)
inactive: [1] -0.075 | [2] 0.039 | [3] 0.04 | [4] -0.02 | [5] 0.022

CSNK1G3 (UniProt Q9Y6M4)
inactive: [1] -0.041 | [2] 0.017 | [3] -0.013 | [4] 0.006 | [5] -0.03

DNAJC1 (UniProt Q96KC8)
inactive: [1] -0.113 | [2] -0.021 | [3] 0.039 | [4] -0.011 | [5] 0.021

CUX1 isoform 3 (UniProt P39880)
UniProt P39880, sequence (P39880 whole entry, looked up): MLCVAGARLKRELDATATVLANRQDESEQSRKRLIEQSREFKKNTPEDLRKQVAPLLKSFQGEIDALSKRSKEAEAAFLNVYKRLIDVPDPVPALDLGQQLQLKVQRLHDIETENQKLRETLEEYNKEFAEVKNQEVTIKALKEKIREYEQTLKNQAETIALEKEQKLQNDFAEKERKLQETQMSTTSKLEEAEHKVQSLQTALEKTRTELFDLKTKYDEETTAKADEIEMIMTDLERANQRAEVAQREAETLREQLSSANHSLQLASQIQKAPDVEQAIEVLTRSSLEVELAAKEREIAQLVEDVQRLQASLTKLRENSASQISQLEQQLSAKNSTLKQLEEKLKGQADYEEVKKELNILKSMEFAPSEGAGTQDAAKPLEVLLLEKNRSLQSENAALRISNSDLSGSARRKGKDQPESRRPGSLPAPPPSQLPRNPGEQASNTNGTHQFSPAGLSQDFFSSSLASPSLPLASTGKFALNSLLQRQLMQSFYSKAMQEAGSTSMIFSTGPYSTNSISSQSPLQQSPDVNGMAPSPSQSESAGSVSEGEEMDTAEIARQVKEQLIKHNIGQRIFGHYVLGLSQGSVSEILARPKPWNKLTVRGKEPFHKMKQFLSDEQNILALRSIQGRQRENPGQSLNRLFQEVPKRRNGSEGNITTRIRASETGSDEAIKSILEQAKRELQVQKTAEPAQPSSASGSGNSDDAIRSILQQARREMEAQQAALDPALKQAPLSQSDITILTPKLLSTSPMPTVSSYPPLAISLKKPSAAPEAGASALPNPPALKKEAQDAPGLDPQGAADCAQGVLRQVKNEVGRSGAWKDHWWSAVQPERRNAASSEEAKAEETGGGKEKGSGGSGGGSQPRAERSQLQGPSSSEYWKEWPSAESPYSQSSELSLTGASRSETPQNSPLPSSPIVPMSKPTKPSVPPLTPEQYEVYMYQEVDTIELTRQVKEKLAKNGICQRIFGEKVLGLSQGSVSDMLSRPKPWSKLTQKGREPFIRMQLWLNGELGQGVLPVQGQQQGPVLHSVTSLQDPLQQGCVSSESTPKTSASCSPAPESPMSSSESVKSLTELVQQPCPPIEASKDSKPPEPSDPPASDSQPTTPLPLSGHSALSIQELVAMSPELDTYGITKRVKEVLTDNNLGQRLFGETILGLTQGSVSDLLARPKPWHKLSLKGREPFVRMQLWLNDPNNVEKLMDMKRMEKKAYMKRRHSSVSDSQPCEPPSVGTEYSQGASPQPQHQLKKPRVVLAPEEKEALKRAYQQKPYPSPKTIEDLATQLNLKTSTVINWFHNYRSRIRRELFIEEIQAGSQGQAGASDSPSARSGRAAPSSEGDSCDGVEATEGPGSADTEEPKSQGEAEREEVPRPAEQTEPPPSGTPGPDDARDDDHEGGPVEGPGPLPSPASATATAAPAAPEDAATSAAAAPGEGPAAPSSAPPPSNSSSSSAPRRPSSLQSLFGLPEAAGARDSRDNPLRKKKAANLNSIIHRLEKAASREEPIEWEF
inactive: [1] -0.001 | [2] 0.024 | [3] 0.031 | [4] 0.025 | [5] 0.03

CMIP (UniProt Q8IY22)
inactive: [1] -0.012 | [2] -0.006 | [3] -0.002 | [4] -0.029 | [5] 0.032

DNM2 (UniProt P50570)
inactive: [1] -0.01 | [2] 0.038 | [3] 0.035 | [4] 0.05 | [5] 0.057

CSTB (UniProt P04080)
inactive: [1] -0.031 | [2] -0.018 | [3] -0.032 | [4] -0.071 | [5] -0.146

DOK1 (UniProt Q99704)
inactive: [1] 0.048 | [2] -0.024 | [3] -0.005 | [4] 0.064 | [5] -0.036

CLIP1 isoform 1 (UniProt P30622)
inactive: [1] 0.04 | [2] -0.008 | [3] -0.002 | [4] -0.028 | [5] -0.019

DDX4 (UniProt Q9NQI0)
UniProt Q9NQI0, sequence (Q9NQI0 whole entry, looked up): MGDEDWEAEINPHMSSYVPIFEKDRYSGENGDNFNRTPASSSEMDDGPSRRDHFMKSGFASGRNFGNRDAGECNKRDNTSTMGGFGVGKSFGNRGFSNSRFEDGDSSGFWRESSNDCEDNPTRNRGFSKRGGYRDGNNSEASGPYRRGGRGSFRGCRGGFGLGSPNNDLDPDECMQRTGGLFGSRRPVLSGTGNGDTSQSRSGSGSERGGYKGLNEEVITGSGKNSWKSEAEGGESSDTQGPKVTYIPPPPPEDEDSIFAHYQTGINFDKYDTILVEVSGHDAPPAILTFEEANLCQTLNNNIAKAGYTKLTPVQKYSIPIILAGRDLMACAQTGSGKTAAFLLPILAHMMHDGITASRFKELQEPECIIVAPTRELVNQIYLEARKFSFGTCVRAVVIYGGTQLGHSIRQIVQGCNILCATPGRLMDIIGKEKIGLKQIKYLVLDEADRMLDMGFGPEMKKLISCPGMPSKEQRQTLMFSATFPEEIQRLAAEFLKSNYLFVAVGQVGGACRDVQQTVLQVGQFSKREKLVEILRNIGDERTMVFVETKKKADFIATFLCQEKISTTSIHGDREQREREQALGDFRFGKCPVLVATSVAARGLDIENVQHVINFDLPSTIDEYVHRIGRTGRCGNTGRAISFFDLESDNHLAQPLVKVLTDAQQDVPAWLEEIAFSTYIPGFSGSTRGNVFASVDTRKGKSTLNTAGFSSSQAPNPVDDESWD
inactive: [1] -0.047 | [2] 0.007 | [3] -0.004 | [4] 0.049 | [5] -0.265

DHRS3 (UniProt O75911)
UniProt O75911, sequence (O75911 whole entry, looked up): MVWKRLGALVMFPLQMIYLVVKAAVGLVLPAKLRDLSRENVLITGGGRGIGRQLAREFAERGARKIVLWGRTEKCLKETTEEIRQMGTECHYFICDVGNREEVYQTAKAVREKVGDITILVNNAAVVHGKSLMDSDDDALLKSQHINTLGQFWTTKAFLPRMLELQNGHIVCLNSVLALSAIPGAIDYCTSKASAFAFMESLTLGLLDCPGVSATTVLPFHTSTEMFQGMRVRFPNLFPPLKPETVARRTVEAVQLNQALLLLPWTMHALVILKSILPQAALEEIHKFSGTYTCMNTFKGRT
inactive: [1] 0.073 | [2] 0.064 | [3] -0.091 | [4] 0.018 | [5] -0.004

DMAC2L (UniProt Q99766)
inactive: [1] -0.031 | [2] -0.048 | [3] 0.057 | [4] -0.005 | [5] -0.061

CYP51A1 (UniProt Q16850)
UniProt Q16850, sequence (Q16850 whole entry, looked up): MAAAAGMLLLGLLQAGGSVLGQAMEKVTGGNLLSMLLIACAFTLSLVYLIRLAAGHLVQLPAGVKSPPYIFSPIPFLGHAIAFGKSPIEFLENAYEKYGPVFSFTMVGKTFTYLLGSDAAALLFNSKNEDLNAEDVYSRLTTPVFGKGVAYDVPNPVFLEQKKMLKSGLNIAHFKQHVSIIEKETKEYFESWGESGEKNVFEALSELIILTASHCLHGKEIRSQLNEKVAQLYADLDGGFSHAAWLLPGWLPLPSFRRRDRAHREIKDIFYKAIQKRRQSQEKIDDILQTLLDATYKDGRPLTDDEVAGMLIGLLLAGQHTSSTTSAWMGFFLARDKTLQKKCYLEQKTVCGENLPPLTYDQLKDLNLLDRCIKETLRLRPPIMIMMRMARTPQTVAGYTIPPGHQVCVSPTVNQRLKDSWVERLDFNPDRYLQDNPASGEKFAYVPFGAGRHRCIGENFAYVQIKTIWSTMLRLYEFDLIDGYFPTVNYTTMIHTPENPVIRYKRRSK
inactive: [1] 0.028 | [2] -0.105 | [3] -0.058 | [4] -0.028 | [5] -0.007

CNOT2 (UniProt Q9NZN8)
inactive: [1] 0.019 | [2] -0.016 | [3] -0.019 | [4] -0.004 | [5] 0.008

DCP1A (UniProt Q9NPI6)
inactive: [1] -0.011 | [2] -0.031 | [3] 0.025 | [4] 0.018 | [5] -0.026

CMBL (UniProt Q96DG6)
inactive: [1] -0.01 | [2] -0.011 | [3] -0.027 | [4] -0.041 | [5] -0.078

CORO1A (UniProt P31146)
inactive: [1] -0.024 | [2] 0.021 | [3] 0.004 | [4] 0.078 | [5] -0.019

CINP isoform 3 (UniProt Q9BW66)
UniProt Q9BW66, sequence (Q9BW66 whole entry, looked up): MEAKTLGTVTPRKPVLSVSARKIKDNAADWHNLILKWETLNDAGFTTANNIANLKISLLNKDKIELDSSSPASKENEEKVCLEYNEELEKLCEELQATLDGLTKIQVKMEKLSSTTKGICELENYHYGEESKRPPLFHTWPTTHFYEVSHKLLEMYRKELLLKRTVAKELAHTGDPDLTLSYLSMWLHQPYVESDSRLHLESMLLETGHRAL
inactive: [1] -0.016 | [2] -0.042 | [3] 0.039 | [4] -0.157 | [5] -0.145

CMSS1 (UniProt Q9BQ75)
inactive: [1] 0.035 | [2] -0.069 | [3] -0.017 | [4] -0.023 | [5] 0.106

CRABP2 (UniProt P29373)
UniProt P29373, sequence (P29373 whole entry, looked up): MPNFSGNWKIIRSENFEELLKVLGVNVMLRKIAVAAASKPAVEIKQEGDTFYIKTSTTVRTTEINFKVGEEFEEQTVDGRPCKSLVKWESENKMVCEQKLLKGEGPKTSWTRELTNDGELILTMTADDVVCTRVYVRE
inactive: [1] -0.057 | [2] -0.051 | [3] 0.055 | [4] -0.172 | [5] -0.001

CLCN3 isoform 2 (UniProt P51790)
inactive: [1] 0.033 | [2] 0.017 | [3] 0.053 | [4] -0.015 | [5] 0.033

DGCR8 (UniProt Q8WYQ5)
inactive: [1] -0.05 | [2] 0.063 | [3] 0.004 | [4] 0.029 | [5] 0.017

CSK (UniProt P41240)
inactive: [1] -0.039 | [2] -0.049 | [3] -0.019 | [4] -0.057 | [5] -0.037

CUEDC2 (UniProt Q9H467)
inactive: [1] 0.074 | [2] 0.019 | [3] -0.017 | [4] 0.013 | [5] 0.11

CYCS (UniProt P99999)
inactive: [1] -0.013 | [2] 0.016 | [3] 0.002 | [4] 0.002 | [5] -0.01

COX20 isoform 2 (UniProt Q5RI15)
UniProt Q5RI15, sequence (Q5RI15 whole entry, looked up): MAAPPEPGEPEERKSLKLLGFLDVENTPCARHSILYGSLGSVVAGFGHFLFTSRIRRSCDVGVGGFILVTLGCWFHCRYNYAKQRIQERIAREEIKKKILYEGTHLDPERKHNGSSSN
inactive: [1] 0.01 | [2] -0.047 | [3] -0.092 | [4] 0.001 | [5] 0.23

CHMP4A isoform 2 (UniProt Q9BY43)
inactive: [1] 0.035 | [2] -0.009 | [3] 0.007 | [4] -0.022 | [5] -0.152

DPH5 isoform 5 (UniProt Q9H2P9)
UniProt Q9H2P9, sequence (Q9H2P9 whole entry, looked up): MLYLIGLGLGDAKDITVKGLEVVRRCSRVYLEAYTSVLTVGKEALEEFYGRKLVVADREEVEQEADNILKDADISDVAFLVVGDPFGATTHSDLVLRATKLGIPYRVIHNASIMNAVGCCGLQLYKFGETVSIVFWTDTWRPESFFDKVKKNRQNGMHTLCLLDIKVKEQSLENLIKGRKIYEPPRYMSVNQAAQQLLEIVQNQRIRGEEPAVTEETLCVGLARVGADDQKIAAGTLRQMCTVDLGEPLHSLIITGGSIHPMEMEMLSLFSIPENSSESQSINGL
inactive: [1] 0.047 | [2] -0.024 | [3] 0.021 | [4] -0.144 | [5] -0.118

COASY isoform 2 (UniProt Q13057)
inactive: [1] -0.049 | [2] -0.002 | [3] 0.03 | [4] 0.07 | [5] 0.01

COG3 (UniProt Q96JB2)
UniProt Q96JB2, sequence (Q96JB2 whole entry, looked up): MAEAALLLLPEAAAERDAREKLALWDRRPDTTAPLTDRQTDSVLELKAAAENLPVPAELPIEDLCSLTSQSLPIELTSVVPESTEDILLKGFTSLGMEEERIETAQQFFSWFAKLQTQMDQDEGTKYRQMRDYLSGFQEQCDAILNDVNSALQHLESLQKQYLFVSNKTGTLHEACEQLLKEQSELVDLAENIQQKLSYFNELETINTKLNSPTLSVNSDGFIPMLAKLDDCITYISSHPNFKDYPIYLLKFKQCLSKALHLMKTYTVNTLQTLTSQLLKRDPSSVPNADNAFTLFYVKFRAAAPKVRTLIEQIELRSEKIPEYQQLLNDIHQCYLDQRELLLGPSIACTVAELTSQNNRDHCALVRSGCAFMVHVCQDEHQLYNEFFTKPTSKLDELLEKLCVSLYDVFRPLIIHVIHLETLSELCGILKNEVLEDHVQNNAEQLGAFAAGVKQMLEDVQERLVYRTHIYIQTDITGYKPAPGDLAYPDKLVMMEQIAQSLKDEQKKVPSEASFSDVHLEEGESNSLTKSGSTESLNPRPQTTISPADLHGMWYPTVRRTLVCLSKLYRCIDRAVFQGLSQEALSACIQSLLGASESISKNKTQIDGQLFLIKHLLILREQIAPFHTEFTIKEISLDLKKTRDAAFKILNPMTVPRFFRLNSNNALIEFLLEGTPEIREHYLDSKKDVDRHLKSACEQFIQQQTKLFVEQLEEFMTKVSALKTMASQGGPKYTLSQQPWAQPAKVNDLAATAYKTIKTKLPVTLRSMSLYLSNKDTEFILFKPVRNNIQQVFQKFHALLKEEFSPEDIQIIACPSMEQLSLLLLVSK
inactive: [1] -0.03 | [2] -0.015 | [3] 0.016 | [4] 0.033 | [5] 0.019

COMT (UniProt P21964)
inactive: [1] -0.007 | [2] -0.01 | [3] -0.016 | [4] 0.062 | [5] 0.054

DOCK7 (UniProt Q96N67)
inactive: [1] 0.071 | [2] 0.095 | [3] -0.017 | [4] -0.011 | [5] 0.012

COG2 (UniProt Q14746)
inactive: [1] -0.038 | [2] -0.034 | [3] 0.054 | [4] 0.001 | [5] 0.009

DHRS1 (UniProt Q96LJ7)
inactive: [1] 0.15 | [2] -0.103 | [3] -0.015 | [4] 0.029 | [5] -0.107

CSNK2B (UniProt P67870)
inactive: [1] -0.02 | [2] 0.024 | [3] -0.068 | [4] 0.03 | [5] -0.016

CSNK1A1 (UniProt P48729)
inactive: [1] -0.027 | [2] 0.007 | [3] -0.033 | [4] 0.025 | [5] -0.044

CIC (UniProt I3L2J0)
inactive: [1] -0.03 | [2] -0.034 | [3] -0.109 | [4] 0.042 | [5] -0.02

CSPP1 (UniProt Q1MSJ5)
inactive: [1] -0.082 | [2] 0.001 | [3] 0.051 | [4] -0.008 | [5] -0.028

CSNK1D (UniProt P48730)
inactive: [1] -0.027 | [2] 0.014 | [3] -0.127 | [4] -0.026 | [5] 0.025

CNST (UniProt Q6PJW8)
inactive: [1] 0.041 | [2] 0.019 | [3] -0.018 | [4] 0.004 | [5] -0.031

CHEK2 (UniProt O96017)
inactive: [1] -0.02 | [2] -0.041 | [3] -0.016 | [4] 0.006 | [5] 0.014

CLASP1 (UniProt Q7Z460)
inactive: [1] -0.019 | [2] 0.011 | [3] 0.022 | [4] -0.026 | [5] -0.007

DNAJC3 (UniProt Q13217)
inactive: [1] 0.06 | [2] -0.073 | [3] -0.003 | [4] -0.01 | [5] 0.031

DHRS11 (UniProt Q6UWP2)
inactive: [1] -0.004 | [2] 0.012 | [3] 0.018 | [4] 0.013 | [5] 0.014
